The values below come from PubChem BioAssay (NCATS).

Values without a mark were called inactive. Calls follow the shape of the dose curve; as a rule, active = well fitted inhibition curve with a large enough effect; inconclusive = small, poorly fitted or top-dose-only effect; inactive = no such curve, though single readings can be large or run the other way. Positions of bridges follow the written chain, without caps; N, C: chain ends. Non-standard residues stand in square brackets, D forms with d. Residues, ends and D or L forms follow the SMILES beside them. ξ: configuration not given here. *: point of attachment. Octanoyl(6-Me) = CCC(C)CCCCC(=O)*; ξThr(3R) = C[C@@H](O)C(N)C(=O)O; dDab = NCC[C@@H](N)C(=O)O; Dab = NCC[C@H](N)C(=O)O

A short description of the assay: qHTS assay for measurement of the activity of small molecule inhibitors on Zika virus induced Caspase-3 activity in human astrocytoma cells (AID 1224859). The following applies: SNB-19 ZIKV-induced caspase-3/7, luminescence, 6 h; series mostly up to 45.7 µM; activity change, negative = inhibition: at the top concentration. The text has this:
National Center for Advancing Translational Sciences [NCATS]
Johns Hopkins University School of Medicine
Increase in the Caspase-3 activity indicates an activation of apoptosis cell death pathway caused by Zika virus infection in certain types of neuronal cells including human neural progenitor cells (hNPCs), astrocytes, and astrocytoma cell line (SNB-19). This cell-based caspase-3 activity assay measures the increased caspase-3 activity in the astrocytoma cell line (SNB-19) after a 6-hour Zika virus infection with a luminescence readout. A decrease in the luminescence signal in this assay by small molecule treatment indicates an inhibitory effect of that small molecule on the Zika virus induced caspase-3 activity that may correlate with its effect on reduction of Zika virus caused cell death.
The medium for SNB-19 cells is composed of RPMI 1640 (ATCC, Cat.# 30-2001), 10% fetal bovine serum (FBS) (GE healthcare Life Sciences, Cat.# SH30071.03), and 1% Pen/Strep (Gibco, Cat.# 15140-122). A Caspase-Glo 3/7 assay kit (catalog number G8092; Promega, Madison, WI) was used to detect caspase-3 activity induced by Zika virus infection in human cells. The reagent mixture was reconstituted as described in the protocol from the manufacturer. Polystyrene tissue culture treated and PDL coated white plates were obtained from Greiner Bio-One (Monroe, NC). Cells were seeded in 384- or 1536-well assay plates and cultured at 37 C with 5% CO2 for 16 to 20 hours. The typical cell seeding density in the 1536-well plate assay is 250 cells/well in 3ul medium for SNB-19 cells in tissue culture treated plates. Compounds were added to cells and incubated for one hour before addition of ZIKV solution to cells (2 FFU/cell). After incubation at 37 C with 5% CO2 for 6 hours, the reagent mixture of Caspase-Glo 3/7 assay kit was added to each well, followed by incubation at room temperature for 30 minutes. The luminescence intensity of the assay plates was measured using a ViewLux plate reader (PerkinElmer). Data were normalized by using the cell-containing wells without ZIKV as a negative control (0% induction of caspase 3/7 activity) and wells containing ZIKV infected cells (Caspase-3 activity induced) as a positive control (100% induction of caspase 3 activity). The percentage inhibitions of the increased Caspase-3 activity by small molecule inhibitors were then calculated.
In general terms: In qHTS, concentration-response curves come from the screen itself.
As for `CC(C)C[C@H](NC(=O)[C@@H](NC(=O)c1cccc(-c2ccccc2)n1)[C@@H](C)O)B(O)O`, the “activity change, negative = inhibition” value is 22.5%. With `CC(Oc1ccc(O)cc1)(P(=O)(O)O)P(=O)(O)O`, the “activity change, negative = inhibition” value is -5.13%. In the case of `O=C(Nc1ccc(Oc2ccnc3[nH]ccc23)c(F)c1)c1cccn(-c2ccc(F)cc2)c1=O`, the “activity change, negative = inhibition” value was 120%. In the case of `N=c1ccn2c(n1)O[C@H]1[C@@H](O)[C@@H](CO)O[C@H]12`, the “activity change, negative = inhibition” value was 30.7%. With `COC(=O)[C@@H]1CC2=CC(=O)CC[C@]2(C)[C@@]23O[C@@H]2C[C@@]2(C)[C@H](CC[C@@]24CCC(=O)O4)[C@@H]13`, the “activity change, negative = inhibition” value was 7.86%. On to `C[C@H](CCC(=O)O)[C@H]1CCC2C3C[C@H](O)[C@@H]4C[C@H](O)CC[C@]4(C)C3CC[C@@]21C` (stereo not given in full), for which the “activity change, negative = inhibition” value was -1.5%. On to `COc1ccc(C[C@@H](C)[C@@H](C)Cc2ccc(OC)c(OC)c2)cc1OC`, for which the “activity change, negative = inhibition” value was 21.9%. In the case of `CC1(C)CC(O)CC(C)(C)N1[O]`, the “activity change, negative = inhibition” value is 26.9%. For the compound `Cc1ccc2nc(NCCN)c3ncc(C)n3c2c1`, the “activity change, negative = inhibition” value was 86.5%. To `COc1ccc2cc([S+]([O-])Cc3ncc(C)c(OC)c3C)nc2c1` belongs 41.4%. With `Cc1cnc(Nc2ccc(CN3CCOCC3)cc2)nc1Nc1cccc(S(=O)(=O)NC(C)(C)C)c1`, the “activity change, negative = inhibition” value is 92.6%. For the compound `C[C@]12CC[C@@H]3c4ccc(O)cc4CC[C@H]3[C@H]1CC[C@H]2O`, the “activity change, negative = inhibition” value was 14.4%. Consider `OCC(O)C(O)C(O)CO` (stereo not given), for which the “activity change, negative = inhibition” value is -10.2%. `C=CC(=O)Nc1cccc(Nc2nc(NC3CCC(N(C)C)CC3)nc3c2ncn3C(C)C)c1` (stereo not given): the “activity change, negative = inhibition” value was 133%. Take `Cc1cnn(C)c1C(=O)Nc1cc(Nc2ccc3c(C=Cc4ccccn4)n[nH]c3c2)ccc1F`: the “activity change, negative = inhibition” value was 2.12%. For the compound `N#CC(=C(N)Sc1ccc(N)cc1)c1ccccc1C(F)(F)F`, the “activity change, negative = inhibition” value is 0.926%. Consider `CC(=O)N[C@H]1[C@@H]([C@H](O)[C@H](O)CO)OC(C(=O)O)=C[C@@H]1N=C(N)N`, for which the “activity change, negative = inhibition” value is 26.8%. In the case of `COC1=C2C[C@@H](C)C[C@H](OC)[C@@H](O)[C@@H](C)C=C(C)[C@H](OC(N)=O)[C@@H](OC)C=CC=C(C)C(=O)NC(=CC1=O)C2=O`, the “activity change, negative = inhibition” value was -3.23%. Turning to `C#Cc1cccc(Nc2ncnc3cc(OCCOC)c(OCCO)cc23)c1`, the “activity change, negative = inhibition” value is -17.9%. Regarding `CN1[C@H]2CC(OC(=O)[C@@H](CO)c3ccccc3)C[C@H]1[C@H]1O[C@H]12` (stereo not given in full), the “activity change, negative = inhibition” value was 25.9% [at 20.5 µM].

As to `CC(C=CC(=O)NO)=C[C@@H](C)C(=O)c1ccc(N(C)C)cc1`, the “activity change, negative = inhibition” value was 14.8%.

In the case of `NC(=NCCCCCCN=C(N)N=C(N)Nc1ccc(Cl)cc1)N=C(N)Nc1ccc(Cl)cc1`, the “activity change, negative = inhibition” value is 19.8%.

With `C[C@]12CCC(=O)C=C1[C@@H]1CC1[C@H]1[C@H]3[C@@H]4C[C@H]4[C@@]4(CCC(=O)O4)[C@@]3(C)CC[C@H]12` (stereo not given in full), the “activity change, negative = inhibition” value was -8.45%. With `CC(=O)ON=C1C(c2c(O)[nH]c3cc(Br)ccc23)=Nc2ccccc21`, the “activity change, negative = inhibition” value was 9.65%.

In the case of `C[C@@H](Cc1cc2c(c(C(N)=O)c1)N(CCCO)CC2)NCCOc1ccccc1OCC(F)(F)F`, the “activity change, negative = inhibition” value is 21.1%. In the case of `COc1ccc(S(=O)(=O)Nc2cccnc2Nc2ccc(O)cc2)cc1`, the “activity change, negative = inhibition” value was -1.22%. In the case of `CN[C@@H]1C[C@H]2O[C@@](C)([C@H]1OC)n1c3ccccc3c3c4c(c5c6ccccc6n2c5c31)C(=O)N[C@H]4O`, the “activity change, negative = inhibition” value was -0.691%.

For the compound `Cc1ccc([N+](=O)[O-])cc1S(=O)(=O)N(C)N=Cc1cnc2ccc(Br)cn12`, the “activity change, negative = inhibition” value is 52.5%. To `O=C(c1ccc(F)cc1)N1CCC[C@H](c2nc(-c3ccc(F)cc3)no2)C1` belongs -4.25%. As for `CN(C)CC(=O)N1CCC(c2ccc(NC(=O)c3ncc(C#N)[nH]3)c(C3=CCCCC3)c2)CC1`, the figure is 72.8%; as for `Nc1nc(N)c2nc(-c3cccc(O)c3)c(-c3cccc(O)c3)nc2n1`, 64.3%.

For the compound `N#Cc1ccc(COC[C@H]2O[C@@H](n3c(NCc4ccc(Cl)c(Cl)c4)nc4c(N)ncnc43)[C@@H](O)[C@@H]2O)cc1`, the “activity change, negative = inhibition” value is 55.2%.

As to `CCCCCCCN(CC)CCCC(O)c1ccc(NS(C)(=O)=O)cc1` (stereo not given), the “activity change, negative = inhibition” value is -0.318%. On to `CN(C)c1ccc(C(=O)NCCCCCCC(=O)NO)cc1`, for which the “activity change, negative = inhibition” value was 36.5%.

As to `CN(CC(=O)N(Cc1ccc(C2CCCCC2)cc1)c1ccc(C(=O)O)c(O)c1)S(=O)(=O)c1c(F)c(F)c(F)c(F)c1F`, the “activity change, negative = inhibition” value was -1.72%.

In the case of `O=C(NC1CC1)c1cccc(-c2ccc3c(NC(=O)C4CC4)n[nH]c3c2)c1`, the “activity change, negative = inhibition” value is 4.3%. For the compound `CCC(C)CCCCC(=O)N[C@@H](CCN)C(=O)NC(C(=O)N[C@H](CCN)C(=O)N[C@@H]1CCNC(=O)C([C@@H](C)O)NC(=O)[C@@H](CCN)NC(=O)[C@@H](CCN)NC(=O)[C@@H](CC(C)C)NC(=O)[C@H](Cc2ccccc2)NC(=O)[C@H](CCN)NC1=O)[C@@H](C)O` (stereo partly drawn) ({Octanoyl(6-Me)}-[Dab][ξThr(3R)][dDab][dDab][Dab]F[dL][dDab][dDab][ξThr(3R)]; lactam 4-C), the “activity change, negative = inhibition” value is -8.73%. To `CCOc1cc2c(c(F)c1OCC)C(=N)N(CC(=O)c1cc(N3CCOCC3)c(OC)c(C(C)(C)C)c1)C2` belongs 6.7%; to `C=CC1=C(C(=O)O)N2C(=O)[C@@H](NC(=O)C(=NO)c3csc(N)n3)[C@H]2SC1`, 9.08%; to `CCN1CCN(C(=O)N[C@H](C(=O)N[C@@H]2C(=O)N3C(C(=O)O)=C(CSc4nnnn4C)CS[C@@H]23)c2ccc(O)cc2)C(=O)C1=O`, 10.4% [at 15.2 µM].
